# A selection: hits, their analogues and other compounds. The true share with any hit is near 21%.
# IL-1B inflam inh – blocks inflammasome-driven IL-1 beta release. THP-1 LPS/ATP IL-1B secretion, AlphaLISA, 16 h; hits give low values. activity change, % at 57.5 µM. hit rate 4.7% among 360,000. AID 743279; in the data active means activity change below about -50%; inconclusive means mostly about -30% to -49%
#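 THP-1 cells pretreated 1 hr with compounds (up to 57.5 uM final), then stimulated with LPS (250 ng/mL final) plus ATP (1.25 mM final); secreted IL-1B measured by AlphaLISA after 16 hr, decreased signal indicating inhibition.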
# Gal4-VP16 FLuc – counter-screen for ROR gamma inhibitors: Gal4-VP16 reporter; Drosophila S2 Gal4-VP16 UAS-luciferase, luminescence, 20 h; Potency, µM (top dose mostly 53.6 µM), inactives show top-dose activity, negative = inhibition, usual class: inhibitors; hit rate 3.5% among 310,000;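 further: Gal4-VP16 expression switched on by copper sulfate through the metallothionein promoter; potency means the concentration at half of the fitted maximal effect; nearly all actives have a fitted effect of over 50% in size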
# RORgamma inh – ROR gamma (mouse) transcription inhibition. hit rate 5.4% among 310,000. AID 2551. Potency, µM (highest dose often 53.6 µM), without a hit: top-dose activity change, negative = inhibition, actives largely listed as inhibitors. Drosophila S2 Gal4-RORgamma UAS-luciferase reporter, 20 h. P51450; further: potency means the concentration at half of the fitted maximal effect; nearly all actives have a fitted effect of over 60% in size
# Target sequence (P51450 whole entry, looked up, the tested form may be a part): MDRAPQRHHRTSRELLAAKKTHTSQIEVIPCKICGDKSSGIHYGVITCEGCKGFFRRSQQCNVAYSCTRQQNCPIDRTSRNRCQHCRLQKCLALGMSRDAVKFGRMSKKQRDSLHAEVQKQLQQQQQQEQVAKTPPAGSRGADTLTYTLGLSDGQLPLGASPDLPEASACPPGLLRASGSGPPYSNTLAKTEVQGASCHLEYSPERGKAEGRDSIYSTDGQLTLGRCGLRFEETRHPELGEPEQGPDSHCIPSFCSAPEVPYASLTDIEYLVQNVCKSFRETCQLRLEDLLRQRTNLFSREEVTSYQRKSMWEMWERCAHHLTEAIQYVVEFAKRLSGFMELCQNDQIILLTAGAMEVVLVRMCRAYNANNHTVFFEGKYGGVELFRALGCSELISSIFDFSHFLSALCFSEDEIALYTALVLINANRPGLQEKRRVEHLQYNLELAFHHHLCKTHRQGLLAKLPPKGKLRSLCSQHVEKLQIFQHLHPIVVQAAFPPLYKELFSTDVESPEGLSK
#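 In this cell-based reporter format, copper sulfate (700 uM final) drives Gal4–ROR gamma fusion expression from a metallothionein promoter in Drosophila Schneider cells; compounds preincubated 1 hr, reporter read after 20 hr at ambient temperature.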
# TDP1 cell CPT – growth inhibition of DT40 Tdp1-/-;hTDP1 cells with camptothecin (screen for TDP1 inhibitors); chicken DT40 Tdp1-/-;hTDP1 cells + 20 nM CPT, ATP luminescence, 48 h; Potency, µM (titrated, usually from 46.2 µM), inactives show at the highest dose activity change, negative = growth inhibition, hits mostly inhibitors; hit rate 12% among 420,000; AID 686979; further: potency means the concentration at half of the fitted maximal effect; nearly all actives have a fitted effect of over 55% in size
#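 Chicken DT40 Tdp1-/- cells stably complemented with human TDP1 were seeded at 400 cells/well in medium containing 20 nM camptothecin, exposed to pin-transferred compounds, and grown at 37 °C for at least 48 hr. Viability was read as ATP luminescence.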
# TDP1 cell noCPT – qHTS for Inhibitors of human tyrosyl-DNA phosphodiesterase 1 (TDP1): qHTS in cells in absence of CPT; DT40 Tdp1-/- hTDP1 cells, no CPT, ATP luminescence, 48 h; hit rate 15% among 420,000; Potency, µM (titrated, usually from 46.2 µM), inactives show at the top dose activity change, negative = growth inhibition, hits mostly inhibitors; AID 686978, 2013; further: potency means the concentration at half of the fitted maximal effect; nearly all actives have a fitted effect of over 55% in size
#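 A cellular qHTS used chicken DT40 cells lacking endogenous Tdp1 but carrying stably transfected human TDP1. Compounds were applied without camptothecin, and cell growth kinetics were judged by ATP-dependent luminescence after ≥48 hr.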
# ELG1 DNA repair – blocks ELG1-dependent DNA repair in HEK293T cells. HEK293T ELG1-luciferase reporter, luminescence, 16 h; DNA damage induced by 5-fluorouridine. Potency, µM (top dose mostly 46.1 µM), without a hit: top-dose activity change, negative = inhibition, usual class: inhibitors. hit rate 2.3% among 330,000; further: potency means the concentration at half of the fitted maximal effect; nearly all actives have a fitted effect of over 55% in size
#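 Quantitative HTS, concentration-response format. 2,000 cells/well co-treated with 5-fluorouridine and compound, 16 hr in 5% CO2 at 37 °C; ONE-Glo luminescence read after 30 min.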
# * = called active by the depositor; ? = inconclusive; · = no result given; [ ] = another dose, or the depositor's remark. Unless noted, the call rests on the fitted dose curve; in most records, active means well fitted curve in the direction sought with a large enough effect; inconclusive means small, poorly fitted or top-dose-only effect, or another doubt; inactive means no such curve, though single readings can be large; an effect the other way counts as inactive or inconclusive. On the % scale 0 is the no-effect control and ±100 the full control effect.
SMILES,IL-1B inflam inh,Gal4-VP16 FLuc,RORgamma inh,TDP1 cell CPT,TDP1 cell noCPT,ELG1 DNA repair
CC(C)[C@H](CN1CCC[C@H]1CN1C(N)=NC[C@@H]1Cc1ccccc1)N1C[C@@H](Cc2ccccc2)N(CCc2ccc(Cl)c(Cl)c2)C1=N,?,·,·,9.2µM*,?,12%
CCOc1ccc(-c2ncncc2-c2ccccc2OC)c(O)c1,17,15%,-41%,13µM*,23µM*,?
OC[C@@H](O)C(O)[C@H](O)[C@@H](O)CO (stereo partly drawn),·,-9%,9%,·,·,·
O=C(CSc1nc(=O)n(CCN2CCOCC2)c2c1CCC2)Nc1cccc(Cl)c1,·,·,·,-10%,-18%,·
O=C(COC(=O)c1cc[n+]([O-])cc1)Nc1ccc(Cl)cc1[N+](=O)[O-],22,24%,-7%,2%,11%,1%
COc1ccc(-n2c(C)cc(C(=O)CN3C(=O)NC4(CCCc5sccc54)C3=O)c2C)cc1 (stereo not drawn),-5,?,?,16µM*,21µM*,?
CCc1ccccc1NC(=O)c1cnc(N2CCCCC2)c2ccccc12,·,·,·,18µM*,?,·
COc1ccc(OC)c(S(=O)(=O)NCCc2csc3nc(-c4ccccc4)nn23)c1,·,·,·,-27%,?,·
N#Cc1ccsc1NC(=O)CN(Cc1ccccc1)Cc1ccccc1,0,-4%,13%,21µM*,15µM*,-10%
O=C(c1ccccc1)C1(c2ccccc2)OC1c1ccccc1 (stereo not drawn),9,·,·,-22%,-26%,·
Cc1cccc(C(=O)N2CCC(=O)N(C(COCc3ccc(Cl)cc3)Cc3ccccc3)CC2)c1 (stereo not drawn),-28,-4%,20%,21µM*,21µM*,?
COc1ccc(C2c3c(ncn(CCCO)c3=N)Oc3ccc4ccccc4c32)cc1 (stereo not drawn),-96*,-16%,-28%,21µM*,15µM*,?
CCCCNC(=O)NNC(=O)c1cc(C)on1,0,2%,-17%,7%,18%,0%
CCC(C)NC(=O)CSc1nnc(-c2ccc(OC)c(OC)c2)c(-c2ccc(OC)c(OC)c2)n1 (stereo not drawn),-8,-10%,-14%,1%,?,?
Cc1nn(C)c(Cl)c1S(=O)(=O)N(Cc1ccco1)c1ncnc2nc[nH]c12,·,·,·,-9%,-10%,·
COc1ccc(/C=C/c2cc(O)cc(OC3OC(CO)C(O)C(O)C3O)c2)cc1 (stereo not drawn),-24,·,·,-28%,-20%,·
CCN(Cc1ccccc1)S(=O)(=O)c1ccc(C(=O)N(CCCN(C)C)c2nc3c(F)cccc3s2)cc1,-77*,?,?,?,?,-6%
Cn1c(Cc2c[nH]c3ccccc23)n[nH]c1=S,26,6%,-19%,-23%,-14%,?
c1cncc(-c2nnc3sc(-c4ccco4)nn23)c1,-30,0%,29%,-29%,-24%,5%
O=C(NC1CCCC1)C1CCCN(S(=O)(=O)c2ccc(F)cc2)C1 (stereo not drawn),38,-9%,8%,-10%,?,5%
O=C(Nc1ccc(N2CCCC2)cc1)c1ccccc1F,7,-8%,11%,10µM*,?,?
O=C(NCc1ccccc1)c1ccc(Oc2ccc(C(=O)NCc3ccccc3)cc2)cc1,7,-5%,-1%,?,16µM*,?
CNC(=S)NC(CC(=O)OC)c1ccc2c(c1)OCO2 (stereo not drawn),23,5%,-29%,7%,-6%,7%
O=C(NNC(=S)NC(=O)c1ccccc1)c1cccc([N+](=O)[O-])c1,36,11µM*,7.9µM*,?,?,-2%
CC(C)CC(=O)Nc1ccccc1N1CCCC1,-1,12%,2%,-18%,0%,7%
SMILES,IL-1B inflam inh,Gal4-VP16 FLuc,RORgamma inh,TDP1 cell CPT,TDP1 cell noCPT,ELG1 DNA repair
CCCCCC(=O)NC(=S)Nc1cccc(C(C)=O)c1,-13,?,2.8µM*,5%,-23%,?
COc1ccc(C(N)c2csc(Nc3ccc(C(F)(F)F)cn3)n2)cc1 (stereo not drawn),-8,·,·,?,18µM*,·
COc1ccc(CCNC(=O)Cn2c(=O)c3cccn3c3ccc(F)cc32)cc1OC,·,·,·,-25%,?,·
COc1ccc(-n2nnnc2C2CCN(S(=O)(=O)c3cccc(C(F)(F)F)c3)CC2)cc1,·,·,·,-19%,-14%,·
NC(=O)c1ccccc1OCC(=O)N1CCC(Cc2ccccc2)CC1,-23,·,·,7.3µM*,9.2µM*,?
COc1cccc(-c2c(C(=O)N/N=C/c3ccc(C)o3)nnn2-c2nonc2N)c1,?,?,10µM*,-10%,14%,5%
CC(C)c1ccc2c(c1)C(c1cccs1)=NNC(c1ccncc1)=N2,-9,22%,-1%,-10%,-13%,12%
CCCCNC(=O)/C(C#N)=C/c1ccc(C(=O)OC)cc1,13,-13%,?,?,?,10%
O=C(NNC(=S)Nc1ccccc1)c1ccco1,0,3%,-37%,11%,-15%,21%
CCc1nc2c(OCCc3cccc(OC)c3)cccn2c1N(C)C(=O)c1ccc(OC)cc1,-29,·,·,?,?,·
CCN(Cc1ccccc1)C(c1cccc(C#N)c1)c1nnnn1C(C)(C)C (stereo not drawn),1,?,?,?,23µM*,?
CCn1c(C(=O)O)c(CC(=O)N(C)c2ccc(OC)cc2OC)c2ccccc21,-4,0%,0%,-5%,-27%,0%
C=CCNc1ncnc2c1[nH]c1ccc(Cl)cc12,-122*,?,-13%,?,23µM*,7%
Cc1ccccc1OC(=O)c1cccc(S(=O)(=O)N2CCN(C)CC2)c1,11,·,·,-7%,-21%,0%
COc1ccc(CCC(=O)N2CCN(S(=O)(=O)c3ccc(OC)c([N+](=O)[O-])c3)CC2)cc1,3,·,·,?,?,·
CC1CCN(C(=O)CCc2ccc(Oc3cc([N+](=O)[O-])cc([N+](=O)[O-])c3)cc2)CC1,-57*,2%,-16%[10 µM],?,?,-2%
Cc1c(Cl)c([N+](=O)[O-])nn1CCCC(=O)Nc1cccc(Cl)c1,-3,?,?,?,?,-6%
NS(=O)(=O)c1ccc(NC(=O)CCC(=O)O)cc1,·,4%,-4%,4%,0%,·
COc1ccc(-c2noc(C3CCCN(S(=O)(=O)c4ccc(C)c(Cl)c4)C3)n2)cc1OC (stereo not drawn),2,2%,14%,?,21µM*,-13%

# Screens: PubChem, National Center for Advancing Translational Sciences (NCATS)
